# High-throughput results (PubChem BioAssay)
# CRE Fsk mod = modulators of forskolin-stimulated CRE signaling in CHO cells. CHO CRE-bla reporter (cAMP response element driving beta-lactamase), forskolin EC10, beta-lactamase ratio. Potency, µM (doses to about 38.2 µM), for inactives: top-dose activity change, negative = inhibition, actives largely listed as activators. 2.5% of 71,000 active. AID 662; active means well fitted activation curve with a large enough effect in the signal ratio, with a control signal flat, not every such curve was filed as active; inconclusive means small, poorly fitted or top-dose-only effect, or effect the other way, or a change in a side signal; the % refers to the signal ratio; further: % of control where 0% means no effect
#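 The 460nm/530nm emission ratio after CCF4 loading defined %Activity, from which AC50 values were obtained. CRE-bla CHO cells received compound dilution series together with an EC10 level of NKH 477 for 3 hours at 37 degrees Celsius.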
# Hsp90 Hop PPI = changes Hsp90-Hop TPR2A binding signal, up or down. AlphaScreen TPR2A-His6 binding biotin-Hsp90 C-terminal peptide. Potency, µM (doses to about 57 µM), inactives show at the highest dose activity change, negative = inhibition. 0.44% of 71,000 active; active means well fitted curve in either direction with a large enough effect; inconclusive means small, poorly fitted or top-dose-only effect, or another doubt; further: on the % scale 0 is the no-effect control and ±100 the full control effect
# ALOX15 inhib = inhibitors of human 15-lipoxygenase (ALOX15); P16050; purified 15hLO-1, xylenol orange hydroperoxide absorbance; Potency, µM (top dose mostly 57.1 µM), for the others: at the highest dose activity change, negative = inhibition, usual class: inhibitors; 1.4% of 74,000 active; AID 887; further: on the % scale 0 is the no-effect control and ±100 the full control effect; nearly all actives have a fitted effect of over 55% in size
# Target sequence (P16050 whole entry, looked up): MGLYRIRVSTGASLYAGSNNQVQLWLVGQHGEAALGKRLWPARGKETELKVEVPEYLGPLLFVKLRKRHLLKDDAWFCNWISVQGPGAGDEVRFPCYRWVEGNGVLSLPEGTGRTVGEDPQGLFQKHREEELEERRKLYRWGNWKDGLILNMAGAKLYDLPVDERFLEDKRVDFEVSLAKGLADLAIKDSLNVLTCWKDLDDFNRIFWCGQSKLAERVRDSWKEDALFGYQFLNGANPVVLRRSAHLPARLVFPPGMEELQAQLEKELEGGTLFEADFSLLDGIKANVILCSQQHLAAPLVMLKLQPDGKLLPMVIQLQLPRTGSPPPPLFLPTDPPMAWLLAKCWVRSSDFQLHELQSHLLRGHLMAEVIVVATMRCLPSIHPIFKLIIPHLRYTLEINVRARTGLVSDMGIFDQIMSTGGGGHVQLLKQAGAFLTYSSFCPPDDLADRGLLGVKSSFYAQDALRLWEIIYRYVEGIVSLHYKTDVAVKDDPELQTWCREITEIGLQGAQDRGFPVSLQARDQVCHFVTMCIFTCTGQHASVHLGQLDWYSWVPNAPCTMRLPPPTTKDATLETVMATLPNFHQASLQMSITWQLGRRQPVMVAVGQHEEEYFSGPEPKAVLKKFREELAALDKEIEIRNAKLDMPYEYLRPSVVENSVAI
#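 Hydroperoxide formed from arachidonic acid (50 uM) by purified human 15hLO-1 (40 nM) oxidizes ferrous iron, and the ferric-xylenol orange complex is read at 573 versus 405 nm. Compounds were preincubated 15 min; reaction ran 6 min at room temperature.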
# Tau filament bind = binders of human tau filaments. AID 596. 2% of 71,000 active. P10636. recombinant tau filaments, thioflavin S fluorescence, 15 h; filaments grown with octadecylsulfate alongside compound. Potency, µM (titrated, usually from 57.1 µM), for the others: at the top dose activity change, negative = inhibition;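 further: on the % scale 0 is the no-effect control and ±100 the full control effect; actives lower thioflavin S fluorescence by blocking filaments or displacing dye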
#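 Quantitative HTS: thioflavine S signal from ODS-induced tau filaments, excited at 450 nm, emission 510 nm. Conditions: 1 uM tau, 30 uM ODS, 15 h at 37 C, pH 7.4.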
# IkB signaling = inhibitors of IkB signaling in ABC-DLBCL cells. ABC-DLBCL IkBa-CBG/CBR dual luciferase ratio, 4 h; response scale: scaled: untreated 0%, proteasome inhibitor 100%. Potency, µM (series often up to 57.1 µM), for inactives: top-dose IkBa stabilization activation. 0.04% of 110,000 active; active means well fitted curve in the direction sought with a large enough effect in the signal ratio, not every such curve was filed as active; inconclusive means small, poorly fitted or top-dose-only effect, or a change in a side signal; the % refers to the signal ratio;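 further: the direction sought is a rising ratio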
#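 Curves were fitted separately to fusion (green), unfused (red) and ratio luminescence, then classed by r2, magnitude and activity. Cells: OCI-Ly3, 4 h compound plus doxycycline at 37C; 10 uM MG-132 defined full response.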
# An asterisk follows results filed as active; u = inconclusive; x = not tested or not shown; [ ] = another dose, or the depositor's remark. Shown are actives, neighbours in structure and some others; about 3.6% of the full set was active somewhere. Unless noted, the call rests on the fitted dose curve; in most records, active means well fitted curve in the direction sought with a large enough effect; inconclusive means small, poorly fitted or top-dose-only effect, or another doubt; inactive means no such curve, though single readings can be large; an effect the other way counts as inactive or inconclusive. Potency means the concentration at half of the fitted maximal effect.
SMILES,CRE Fsk mod,Hsp90 Hop PPI,ALOX15 inhib,Tau filament bind,IkB signaling
Cc1occc1C(=O)Nc1ccc2ccccc2c1,-10.1%,-0.5%,u,10µM*,u
Cc1c(S(=O)(=O)Nc2ccc3c(c2)OCCO3)c(=O)n(C)c(=O)n1C,-4.4%,-2.0%,9.7%,9.7%,1.5%
O=C(NC1CC(=O)N(c2ccc(F)cc2)C1)c1ccc(S(=O)(=O)N2CCOCC2)cc1 (stereo unspecified),x,x,x,x,1.9%
Cc1cc2nn(-c3cccc4ccccc34)nc2cc1N,21.4%,3.3%,u,7.94µM*,4.7%
CCN(CC)C(=O)CSc1nc(-c2ccccc2F)nc2c1Cc1c(CO)cnc(C)c1O2,x,x,x,x,2.8%
Cc1cc(=O)c2c(O)c(O)ccc2o1,u,-10.0%,u,5.3%,6.0%
O=C1C=C(N2CCN(c3ccccn3)CC2)C(=O)c2c(O)ccc(O)c21,3.16µM*,u,-7.5%[11.4 µM],1.58µM*,5.01µM*
Cc1nc(SCC(=O)NCc2ccco2)c2c(C)c(C)sc2n1,3.16µM*,-4.0%,1.9%,8.1%,u
Cc1nc(SCC(=O)N2CCN(C(=O)c3ccco3)CC2)c2c(C)c(C)sc2n1,2µM*,-4.0%,7.2%,17.5%,-0.5%
Cc1nnc2n(-c3ccc(Cl)cc3)c(=O)c3c4c(sc3n12)CN(C)CC4,x,x,-4.1%,x,x
CCCCNC(=O)c1cc2c(=O)n3cccc(C)c3nc2n(Cc2ccncc2)c1=N,3.16µM*,-5.5%,-3.2%,150.6%,-0.6%
CCc1cnc2c(c1SC(C(C)=O)C(=O)N(C)C)c(=O)n(C)c(=O)n2C (stereo unspecified),x,x,x,x,0.6%
CCN1CCN(C(CNC(=O)c2ccc3c(c2)OCO3)c2cccnc2)CC1 (stereo unspecified),12.6µM*,-0.6%,9.9%,-16.9%,1.4%
Cc1cc(NC(=O)C2CCCN(S(=O)(=O)c3cccc4nsnc34)C2)ccc1Br (stereo unspecified),x,x,x,x,-0.7%
CCS(=O)(=O)CCSc1nc(-c2ccc(Br)cc2)cc(-c2ccccc2)c1C#N,x,x,x,x,0.2%
Cc1cc(=O)[nH]c(SCC(=O)Nc2cccc(C(F)(F)F)c2)n1,15.5%,-0.5%,5.7%,-10.2%,-1.1%
NCCOc1ccccc1-c1ccccc1,2.6%,-7.0%,24.7%,u,-0.5%
Cc1cccc(Cn2c(N(C)Cc3ccccc3)nc3c2c(=O)[nH]c(=O)n3C)c1,12.6µM*,-4.0%,-11.4%,6.8%,5.0%
CCNc1nc(OC)nc(Oc2ccc(=O)n(-c3ccccc3)n2)n1,u,-3.2%,0.0%,1.2%,0.9%
COCCOC(=O)c1[nH]c2c(c1C)C(=O)CC(c1ccccc1)C2 (stereo unspecified),u,-3.8%,-8.6%,-1.4%,1.2%
N#CCC(=O)Nc1sc2c(c1C(N)=O)CCCC2,12.6µM*,-0.9%,-5.1%,u,8.0%
CCOC(=O)C1CCN(C(=O)Cn2nc(CC)n3c(cc4sccc43)c2=O)CC1,x,x,x,x,2.2%
C=CCn1c(=O)/c(=C/c2ccc(Cl)cc2)s/c1=C(/C#N)c1nnc2n1CCCCC2,u,-3.8%,-21.9%,15.8µM*,u
Cc1cc(-c2cccnc2)c(C#N)c(SCC#N)n1,12.6µM*,1.3%,-2.1%,-4.5%,1.6%
CCOC(=O)C(C(C)=O)c1c(Br)c(O)c(O)c2c(C(=O)c3ccc(C)cc3)coc12 (stereo unspecified),u,u,2µM*,10µM*,u
SMILES,CRE Fsk mod,Hsp90 Hop PPI,ALOX15 inhib,Tau filament bind,IkB signaling
CCOC(=O)c1[nH]c2ccc(OC)cc2c1NC(=O)C(C)N1CCC2(CC1)OCCO2 (stereo unspecified),28.8%,4.6%,12.2%,-18.1%,-1.7%
Cc1ccc(O)c(-c2cc3ccccc3[nH]2)c1,u,-12.6%[11 µM],u,2.51µM*,1.1%
COCCCNC(=O)c1ccc(Cn2c(=O)c3ccccc3n(CC(=O)Nc3c(C)cccc3C)c2=O)cc1,x,x,x,x,-0.2%
CCOC(=O)c1c(NC(=O)c2cccs2)sc2c1CCCC2,8.7%,10.7%,-4.8%,245.0%,1.5%
N#C/C(=C\c1ccc[nH]1)Sc1nc2ccccc2s1,-4.9%,-26.8%,15.8µM*,-27.2%,u
CC(=O)c1c(C)nc2cc(Cl)ccc2c1N,10µM*,-3.4%,11.1%,-9.9%,-1.7%
O=C(CSc1ccc2nnc(-c3ccccc3)n2n1)N1CCN(c2ccccc2)CC1,u,-3.5%,-10.6%,1.58µM*,0.6%
COC(=O)Nc1sc2c(c1C(N)=O)CCCCCC2,-0.2%,-3.4%,12.6µM*,-20.4%,0.8%
CN1CCN(c2ncc3nc(-c4cn(C)c5ccccc45)c(=O)n(-c4ccccc4)c3n2)CC1,u,9.2%,-5.7%,316.6%,-2.6%[11.4 µM]
CC1CCN(c2nc(-c3ccco3)c3c(c2C#N)CC(C)(C)OC3)CC1,u,25.1µM*,-19.4%,-16.6%,u
CCCCN(CC)CCNc1c(NC2CCN(C(=O)OCC)CC2)c(=O)c1=O,2.0%,-4.5%[2.3 µM],-17.4%,7.0%,3.0%
CCOc1ccc(CCNC(=O)Cn2nc(C)n3c(cc4occc43)c2=O)cc1OCC,x,x,x,x,1.8%
CCCCC(CC)COC(=O)C(C#N)=C(c1ccccc1)c1ccccc1 (stereo unspecified),9.2%,u,-13.0%,31.6µM*,0.0%
O=C(c1cccnc1)N1CCCc2ccccc21,u,-6.2%[11 µM],-5.5%[11.4 µM],-6.0%[11.4 µM],-1.2%
CC[n+]1ccc(C)c2cc(S(=O)C(F)(F)F)ccc21 (stereo unspecified),-0.3%,-6.5%,-2.8%,6.31µM*,-0.2%
c1ccc(-c2nn3c(Cn4cnc5ccccc54)nnc3s2)cc1,16.3%,-5.6%,u,13.5%,0.9%
NS(=O)(=O)c1ccc2nc(NC(=O)COc3ccc(Cl)cc3Cl)sc2c1,x,x,x,x,2.8%
COc1ccc(-c2csc(NCc3ccco3)n2)cc1C,1.6%,-23.0%,-29.4%,12.6µM*,3.1%
N#Cc1nc(COc2ccccc2)oc1N1CCCCC1,15.9%,u,1.1%,6.5%,-3.3%
COc1ccc2c(c1)Cc1cc(N=[N+]([O-])c3ccc4c(c3)Cc3cc(OC)ccc3-4)ccc1-2,3.1%[7.6 µM],-12.2%[11 µM],3.98µM*,3.16µM*,0.1%[11.4 µM]
NC(Cc1ccc(O)c(O)c1)C(=O)O (stereo unspecified),x,x,3.98µM*,x,x
O=C(Nc1ccc(SC(F)F)cc1)c1ccc2nccnc2c1,0.8%,-7.6%,-15.7%,12.6µM*,u
COc1ccc(OC)c(-c2nnc(NC(=O)C(C)Sc3nncn3C)s2)c1 (stereo unspecified),12.6µM*,-2.6%,-10.2%,16.6%,-3.1%
Nc1ccc2c(c1)C(=O)c1ccccc1C2=O,7.94µM*,-9.0%,-10.8%,1.58µM*,-7.0%
